In all, about 5,500 compounds went through this assay and about 2,000 (36%) were called active. Another 18% or so got no clear call; they are omitted. The list shows a part of the results. Values without a mark were called inactive. Cut-off read from the data, not from the text of the source: active = normalized growth mostly below about 0.91 (no sharp cut-off); inconclusive = no clear call, values can overlap the other calls; inactive = mostly above about 0.92.
Test: chemical genetic growth profiling, strain panel (AID 1159580);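 note: tested at 20 µM; growth read once vehicle control cultures reached saturation at 30 °C; 1 = growth at the plate median or of vehicle wells; lower values mean less growth of the strain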
Details: growth OD

For C[C@H](CCC(=O)O)[C@H]1CCC2C3C(CC[C@@]21C)[C@@]1(C)CC[C@@H](O)C[C@H]1C[C@@H]3O (stereo partly specified), the normalized growth (S. cerevisiae deletion strains, locus YKL009W, strain mrt4, active compounds read low) was 0.807 (active), the normalized growth (S. cerevisiae deletion strains, locus YKL068W, active compounds read low) was 0.989 and the normalized growth (S. cerevisiae deletion strains, locus YKL085W, strain MDH1 (second series), active compounds read low) was 0.953. For the same compound, the normalized growth (S. cerevisiae deletion strains, locus YKL085W, strain MDH1, active compounds read low) was 0.953, the normalized growth (S. cerevisiae deletion strains, locus YKL160W, strain elf1, active compounds read low) was 0.977 and the normalized growth (S. cerevisiae deletion strains, locus YKL190W, strain CNB1, active compounds read low) was 0.99. The normalized growth (S. cerevisiae deletion strains, locus YKR001C, strain vps1, active compounds read low) was 0.963, the normalized growth (S. cerevisiae deletion strains, locus YKR026C, strain gcn3, active compounds read low) was 0.997 and the normalized growth (S. cerevisiae deletion strains, locus YKR091W, strain srl3, active compounds read low) was 0.99. For the same compound, the normalized growth (S. cerevisiae deletion strains, locus YLL001W, strain dnm1, active compounds read low) was 0.953, the normalized growth (S. cerevisiae deletion strains, locus YLL026W, active compounds read low) was 0.987 and the normalized growth (S. cerevisiae deletion strains, locus YLL041C, strain sdh2, active compounds read low) was 1. For the same compound, the normalized growth (S. cerevisiae deletion strains, locus YLR027C, strain aat2, active compounds read low) was 0.983, the normalized growth (S. cerevisiae deletion strains, locus YLR039C, strain RIC1, active compounds read low) was 0.828 and the normalized growth (S. cerevisiae deletion strains, locus YLR058C, strain SHM2, active compounds read low) was 0.984. For the same compound, the normalized growth (S. cerevisiae deletion strains, locus YLR102C, strain apc9, active compounds read low) was 0.972, the normalized growth (S. cerevisiae deletion strains, locus YLR113W, strain HOG1, active compounds read low) was 0.937 and the normalized growth (S. cerevisiae deletion strains, locus YLR221C, strain rsa3, active compounds read low) was 1.05. The normalized growth (S. cerevisiae deletion strains, locus YLR258W, strain gsy2, active compounds read low) was 1.02, the normalized growth (S. cerevisiae deletion strains, locus YLR262C, strain YPT6 (second series), active compounds read low) was 0.795 (active) and the normalized growth (S. cerevisiae deletion strains, locus YLR262C, strain YPT6, active compounds read low) was 0.776. The normalized growth (S. cerevisiae deletion strains, locus YLR268W, strain sec22, active compounds read low) was 0.929, the normalized growth (S. cerevisiae deletion strains, locus YLR320W, strain mms22, active compounds read low) was 1.03 and the normalized growth (S. cerevisiae deletion strains, locus YLR330W, strain CHS5, active compounds read low) was 0.996. The normalized growth (S. cerevisiae deletion strains, locus YLR342W, strain FKS1 (second series), active compounds read low) was 0.965, the normalized growth (S. cerevisiae deletion strains, locus YLR342W, strain FKS1, active compounds read low) was 0.946 and the normalized growth (S. cerevisiae deletion strains, locus YLR357W, strain rsc2, active compounds read low) was 1.06. For the same compound, the normalized growth (S. cerevisiae deletion strains, locus YLR370C, strain arc18, active compounds read low) was 0.964, the normalized growth (S. cerevisiae deletion strains, locus YLR371W, strain rom2, active compounds read low) was 0.987 and the normalized growth (S. cerevisiae deletion strains, locus YLR384C, strain iki3, active compounds read low) was 0.967. For the same compound, the normalized growth (S. cerevisiae deletion strains, locus YLR418C, strain cdc73, active compounds read low) was 0.965, the normalized growth (S. cerevisiae deletion strains, locus YML016C, strain PPZ1, active compounds read low) was 0.978 and the normalized growth (S. cerevisiae deletion strains, locus YML032C, strain rad52, active compounds read low) was 0.95. For the same compound, the normalized growth (S. cerevisiae deletion strains, locus YML120C, strain ndi1, active compounds read low) was 0.962, the normalized growth (S. cerevisiae deletion strains, locus YML124C, strain tub3, active compounds read low) was 0.986 and the normalized growth (S. cerevisiae deletion strains, locus YMR058W, strain fet3, active compounds read low) was 0.997. The normalized growth (S. cerevisiae deletion strains, locus YMR078C, strain ctf18, active compounds read low) was 0.972, the normalized growth (S. cerevisiae deletion strains, locus YMR125W, strain sto1, active compounds read low) was 1.03 and the normalized growth (S. cerevisiae deletion strains, locus YMR129W, active compounds read low) was 0.988. For the same compound, the normalized growth (S. cerevisiae deletion strains, locus YMR205C, strain PFK2, active compounds read low) was 0.985, the normalized growth (S. cerevisiae deletion strains, locus YMR223W, strain ubp8, active compounds read low) was 1 and the normalized growth (S. cerevisiae deletion strains, locus YMR231W, strain pep5, active compounds read low) was 0.959. For the same compound, the normalized growth (S. cerevisiae deletion strains, locus YMR263W, strain SAP30, active compounds read low) was 1, the normalized growth (S. cerevisiae deletion strains, locus YMR307W, strain GAS1, active compounds read low) was 0.88 and the normalized growth (S. cerevisiae deletion strains, locus YNL067W, strain RPL9B, active compounds read low) was 0.972. For the same compound, the normalized growth (S. cerevisiae deletion strains, locus YNL071W, strain lat1, active compounds read low) was 1.01, the normalized growth (S. cerevisiae deletion strains, locus YNL128W, strain TEP1, active compounds read low) was 0.99 and the normalized growth (S. cerevisiae deletion strains, locus YNL153C, strain GIM3, active compounds read low) was 1. It also gave a normalized growth (S. cerevisiae deletion strains, locus YNL183C, strain NPR1, active compounds read low) of 0.921, a normalized growth (S. cerevisiae deletion strains, locus YNL209W, strain ssb2, active compounds read low) of 1.01 and a normalized growth (S. cerevisiae deletion strains, locus YNL233W, strain BNI4, active compounds read low) of 1.02. The normalized growth (S. cerevisiae deletion strains, locus YNL248C, strain rpa49, active compounds read low) was 1.02, the normalized growth (S. cerevisiae deletion strains, locus YNL250W, strain rad50, active compounds read low) was 0.978 and the normalized growth (S. cerevisiae deletion strains, locus YNL271C, strain bni1, active compounds read low) was 0.956. It also gave a normalized growth (S. cerevisiae deletion strains, locus YNL298W, strain CLA4, active compounds read low) of 0.937, a normalized growth (S. cerevisiae deletion strains, locus YNL307C, strain MCK1, active compounds read low) of 0.979 and a normalized growth (S. cerevisiae deletion strains, locus YNL322C, strain KRE1 (second series), active compounds read low) of 0.981. The normalized growth (S. cerevisiae deletion strains, locus YNL322C, strain KRE1, active compounds read low) was 0.993, the normalized growth (S. cerevisiae deletion strains, locus YNR049C, strain mso1, active compounds read low) was 0.993 and the normalized growth (S. cerevisiae deletion strains, locus YNR052C, strain pop2, active compounds read low) was 0.971. It also gave a normalized growth (S. cerevisiae deletion strains, locus YOL006C, strain TOP1, active compounds read low) of 0.931, a normalized growth (S. cerevisiae deletion strains, locus YOL012C, strain htz1) of 0.86 and a normalized growth (S. cerevisiae deletion strains, locus YOL147C, strain pex11, active compounds read low) of 0.983. For the same compound, the normalized growth (S. cerevisiae deletion strains, locus YOR001W, strain rrp6, active compounds read low) was 0.947, the normalized growth (S. cerevisiae deletion strains, locus YOR061W, strain CKA2, active compounds read low) was 0.977 and the normalized growth (S. cerevisiae deletion strains, locus YOR069W, strain VPS5, active compounds read low) was 0.989. For the same compound, the normalized growth (S. cerevisiae deletion strains, locus YOR070C, strain gyp1, active compounds read low) was 1, the normalized growth (S. cerevisiae deletion strains, locus YOR080W, strain dia2, active compounds read low) was 0.972 and the normalized growth (S. cerevisiae deletion strains, locus YOR083W, strain WHI5, active compounds read low) was 0.969. For the same compound, the normalized growth (S. cerevisiae deletion strains, locus YOR106W, strain vam3, active compounds read low) was 0.951, the normalized growth (S. cerevisiae deletion strains, locus YOR136W, strain idh2, active compounds read low) was 1 and the normalized growth (S. cerevisiae deletion strains, locus YOR144C, strain elg1, active compounds read low) was 0.984. For the same compound, the normalized growth (S. cerevisiae deletion strains, locus YOR184W, strain ser1, active compounds read low) was 0.921, the normalized growth (S. cerevisiae deletion strains, locus YOR231W, strain MKK1, active compounds read low) was 0.952 and the normalized growth (S. cerevisiae deletion strains, locus YOR265W, strain rbl2, active compounds read low) was 0.99. It also gave a normalized growth (S. cerevisiae deletion strains, locus YOR270C, strain vph1, active compounds read low) of 0.945, a normalized growth (S. cerevisiae deletion strains, locus YOR290C, strain snf2, active compounds read low) of 1.03 and a normalized growth (S. cerevisiae deletion strains, locus YOR316C, strain cot1, active compounds read low) of 0.982. It also gave a normalized growth (S. cerevisiae deletion strains, locus YPL051W, strain arl3, active compounds read low) of 1, a normalized growth (S. cerevisiae deletion strains, locus YPL055C, strain LGE1, active compounds read low) of 1.01 and a normalized growth (S. cerevisiae deletion strains, locus YPL078C, strain atp4, active compounds read low) of 0.931. For the same compound, the normalized growth (S. cerevisiae deletion strains, locus YPL106C, strain sse1, active compounds read low) was 0.993, the normalized growth (S. cerevisiae deletion strains, locus YPL240C, strain hsp82, active compounds read low) was 1.01 and the normalized growth (S. cerevisiae deletion strains, locus YPL241C, strain CIN2, active compounds read low) was 0.993. It also gave a normalized growth (S. cerevisiae deletion strains, locus YPL256C, strain CLN2, active compounds read low) of 0.936, a normalized growth (S. cerevisiae deletion strains, locus YPR119W, strain clb2, active compounds read low) of 0.977 and a normalized growth (S. cerevisiae deletion strains, locus YPR141C, strain kar3, active compounds read low) of 0.97. It also gave a normalized growth (S. cerevisiae deletion strains, locus YPR163C, strain tif3, active compounds read low) of 0.981, a normalized growth (S. cerevisiae deletion strains, locus YPR167C, strain met16, active compounds read low) of 0.987 and a normalized growth (S. cerevisiae deletion strains, strain wtn01, active compounds read low) of 0.971. For the same compound, the normalized growth (S. cerevisiae strains, strain wild type, active compounds read low) was 0.994.

Reference: PubChem BioAssay AID1159580 (chemical genetic matrix, 2015)
